# High-throughput results: PubChem BioAssay, several laboratories
# A selection: hits, their analogues and other compounds. The true share with any hit is near 28%.
# PLK1 inh = inhibitors of human PLK1 kinase. recombinant PLK1 kinase, TR-FRET peptide phosphorylation. 0.53% of 97,000 active. P53350. AID 619. inhibition, % at 10 µM;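 active = inhibition of 50% or more in the single-concentration screen; inactive = inhibition below 50%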;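 note: 0% = DMSO max control and 100% = H-89 dihydrochloride min control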
# Target sequence (P53350 whole entry, looked up): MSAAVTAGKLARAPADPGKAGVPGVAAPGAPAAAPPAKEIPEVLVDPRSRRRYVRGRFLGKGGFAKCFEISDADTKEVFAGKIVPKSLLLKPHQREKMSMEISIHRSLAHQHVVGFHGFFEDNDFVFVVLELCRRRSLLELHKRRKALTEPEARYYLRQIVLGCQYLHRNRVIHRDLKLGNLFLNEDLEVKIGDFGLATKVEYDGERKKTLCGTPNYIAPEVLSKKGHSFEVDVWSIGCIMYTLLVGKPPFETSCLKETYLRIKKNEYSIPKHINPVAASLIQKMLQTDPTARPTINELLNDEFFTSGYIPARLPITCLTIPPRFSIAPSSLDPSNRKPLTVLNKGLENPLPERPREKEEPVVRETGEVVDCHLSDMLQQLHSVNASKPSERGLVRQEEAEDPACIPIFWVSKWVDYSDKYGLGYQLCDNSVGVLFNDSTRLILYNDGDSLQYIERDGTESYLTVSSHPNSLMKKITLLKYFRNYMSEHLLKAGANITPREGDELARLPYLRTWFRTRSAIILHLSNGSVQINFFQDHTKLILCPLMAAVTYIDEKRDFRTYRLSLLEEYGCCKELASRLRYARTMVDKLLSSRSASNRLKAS
# CYP2C19 activ = increases human CYP2C19 enzyme activity; activation factor at 5 µM; P33261; AID 1025; recombinant CYP2C19, luciferin-H EGE luminescence; stronger effect = higher value; 0 = fully inhibited enzyme, 1 = untreated enzyme; 96,000 tested, under 10 active;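 active = activation factor of at least 2 at 5 µM in the primary screen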;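 note: 0 = wells with 2.5 mM tranylcypromine and 1 = vehicle-only wells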
# CYP2C19 inhib = human CYP2C19 inhibition; 21% of 96,000 active; inhibition, % at 5 µM; CYP2C19 Supersomes, luciferin-H EGE luminescence, 30 min; AID 778; P33261;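 active = CYP2C19 inhibition above a set limit at 5 µM in the primary screen, cut at about 50% in these data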;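 note: plate controls were negative control wells for no effect and 2.5 mM tranylcypromine positive control for full effect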
# CYP2C9 inhib = blocks human cytochrome P450 2C9; CYP2C9 Supersomes, luciferin-H conversion, luminescence; 20% of 96,000 active; inhibition, % at 5 µM;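 active = blocking of liver enzyme CYP2C9 beyond about 50% at 5 µM, limit read from the data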
# CYP2C9 activ = increases human cytochrome P450 2C9 activity | recombinant CYP2C9, luciferin-H conversion, luminescence; stronger effect = higher value; factor 1 = untreated enzyme, 0 = blocked | 1.4% of 96,000 active | activation factor at 5 µM | P11712;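 active = activation factor of 2 or more for CYP2C9 at a 5 µM dose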;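 note: 0 = sulfaphenazole-blocked wells and 1 = vehicle-only wells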
# PLK1 PBD inh = Plk1 (human) PBD binding inhibition; P53350; Plk1 PBD phosphopeptide binding, fluorescence polarization; inhibition, %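 (tested at about 20 µM)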; 0.13% of 97,000 active; in the data active = inhibition above about 34%, passing the limit was not always enough
# Active calls of the source: *; / = not tested or not shown.
SMILES,PLK1 inh,CYP2C19 activ,CYP2C19 inhib,CYP2C9 inhib,CYP2C9 activ,PLK1 PBD inh
CCc1ccc(-c2nc(CSCC(=O)NCCCN3CCCC3=O)c(C)o2)cc1,-5.3,0.9,14.0,87.7*,0.1,-23.4
CC1(C)CC(=O)C(C=NCCc2ccc(O)cc2)=C(O)C1,7.6,1,-3.7,-10.4,1.1,7.5
Cc1nn2c(-n3ccnc3C)c3c(nc2c1-c1ccccc1)CCC3,-1.3,0.1,90.2*,62.5*,0.4,21.8
Cc1cccc(C(=O)Nc2onc(C)c2C#N)c1,-14.8,1.2,-15.3,16.5,0.8,-27.4
Cc1ccc(C(=O)N/C(=C\c2ccc(-c3cc(Cl)ccc3Cl)o2)C(=O)NCc2cccnc2)cc1,9.0,/,/,/,/,2.5
Cc1ccc(-c2ccc(S(=O)(=O)N3CCN(C)CC3)cc2)cc1,/,0.8,16.4,51.6*,0.5,/
Oc1ccc(Br)cc1-c1nc2cnccn2c1NC1CCCCC1,22.4,0.2,76.9*,90.8*,0.1,-2.7
CCOc1ccccc1C1CC(=O)NC(SCC)=C1C#N (stereo not drawn),-13.9,0.6,39.3,25.8,0.7,-12.3
O=C(Nc1nc(-c2cccnc2)cs1)c1ccc(S(=O)(=O)N2CCOCC2)cc1,-14.3,0.9,8.5,10.4,0.9,27.7
Cc1ccc(C)c(OCC(=O)N/N=C/c2c(C)nn(-c3ccccc3)c2Cl)c1,-1.4,0.6,35.3,22.6,0.8,6.5
O=C(c1ccc2c(c1)OCO2)N(c1ccc(Cl)cc1)C1C=CS(=O)(=O)C1 (stereo not drawn),/,0.3,69.5*,24.8,0.8,/
Nn1c(SCc2cn3ccsc3n2)nnc1-c1ccncc1,/,0.4,64.9*,8.2,0.9,/
Cc1cccc(OCC2=NS(=O)(=O)c3ccccc3N2)c1,-4.5,0.7,30.0,51.1*,0.5,9.8
Cc1nn(C(=O)Cn2ccc([N+](=O)[O-])n2)c(C)c1Br,-0.6,0.9,11.0,5.6,0.9,-19.1
c1ccc(C2(CNc3ccccn3)CCCC2)cc1,-8.4,0.5,54.9*,43.9,0.6,-17.7
OCCN(CCO)c1ncnc2c1oc1ccc(Br)cc12,-5.3,1.1,-9.4,25.4,0.7,-14.0
Cc1ccc(C(=O)C2C(=O)c3ccccc3C2=O)cc1,-4.2,0.9,12.6,77.0*,0.2,19.3
COc1ccc(OC)c(NC(=O)C2CCCN(S(=O)(=O)c3cccc4cccnc34)C2)c1 (stereo not drawn),3.5,0.3,68.9*,17.4,0.8,-37.1
O=C(NCc1ccco1)c1cc(C(=O)C2CC2)c[nH]1,-9.9,0.8,15.0,14.3,0.9,10.4
COc1ccccc1NC(=O)C(C)N1CCN(C/C=C/c2ccccc2)CC1 (stereo not drawn),7.5,0.4,60.0*,36.8,0.6,2.9
COc1ccc(NC(=S)N2CCC(c3nc4ccccc4[nH]3)CC2)c(OC)c1,-0.4,0.8,22.0,59.0*,0.4,12.9
O=C(NCc1cccs1)c1csc2c1CCCCC2,-16.7,0.7,31.0,-150.3,2.5*,-2.2
Cc1cc(C)c(S(=O)(=O)n2ccc(-c3ccc(OCCN(C)c4ccccn4)cc3)n2)c(C)c1,-1.4,0.9,13.9,57.4*,0.4,-38.3
COCCCNC(=O)CNC(=S)N(Cc1ccc(F)cc1)C1CCCCC1,-2.8,0.8,17.3,20.4,0.8,-21.3
CCOC(=O)C(C)Sc1nnc(-c2ccccc2O)n1-c1ccc(C)cc1 (stereo not drawn),-12.9,0.5,48.4,26.0,0.7,10.8
SMILES,PLK1 inh,CYP2C19 activ,CYP2C19 inhib,CYP2C9 inhib,CYP2C9 activ,PLK1 PBD inh
O=C(N1CCOCC1)N1CCCN(C(=O)N2CCOCC2)CC1,-11.5,1,-0.3,-18.8,1.2,-5.5
COc1ccccc1NC(=O)CN1CCN(CC(=O)Nc2ccc(OCc3ccccc3)cc2)CC1,-4.7,0.1,87.3*,79.4*,0.2,11.2
COC(=O)c1ccc(OCC(O)Cn2nnc3ccccc32)cc1 (stereo not drawn),-5.9,0.2,81.3*,82.3*,0.2,5.7
O=C(CN1C(=O)C2CC=CCC2C1=O)Nc1nccs1 (stereo not drawn),/,1.1,-7.7,-14.8,1.1,/
C=CCn1c(-c2ccccc2)c[nH]c1=S,-13.1,0.3,70.2*,23.4,0.8,-23.9
COc1ccc2oc(=O)c(-c3nc(C)cs3)cc2c1,/,0.2,76.8*,54.9*,0.5,/
